Results taken from PubChem BioAssay (NCI).
About 79,000 compounds went through this panel and 15% of them were active in at least one assay; those are over-represented in the sample as a whole. Cut-off read from the data, not from the text of the source: active = growth inhibition above about 70%; inactive = the rest.

What was measured:
[1] = NCI Yeast Anticancer Drug Screen. Data for the rad50 strain (AID 155);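 note: 0% = growth of vehicle-only cultures of the same strain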; settings: S. cerevisiae rad50 strain growth inhibition; at 50.0 µM; active compounds read high
Method in brief: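 Compounds were tested on a yeast strain with an engineered DNA damage repair alteration; the reported value is growth inhibition normalised to vehicle treatment.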

[2] = NCI Yeast Anticancer Drug Screen. Data for the mec2-1 strain (AID 157); settings: S. cerevisiae mec2-1 strain, at 50.0 µM, active compounds read high
Method in brief: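 Each compound was tested on mec2-1 yeast, a strain altered in DNA damage repair or cell cycle control. Growth inhibition is reported relative to vehicle.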

[3] = NCI Yeast Anticancer Drug Screen. Data for the sgs1 mgt1 strain (AID 161);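 note: 0% = growth of cultures given vehicle only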; settings: S. cerevisiae sgs1 mgt1 strain, at 50.0 µM, active compounds read high
Method in brief: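 Genetically altered yeast, compound exposure, growth inhibition relative to vehicle.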

[4] = NCI Yeast Anticancer Drug Screen. Data for the cln2 rad14 strain (AID 165);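 note: 0% = growth equal to vehicle treated cultures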; settings: S. cerevisiae cln2 rad14 strain, at 50.0 µM, active compounds read high
Method in brief: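 Test compounds were added to cln2 rad14 yeast cultures; inhibition of growth was then determined by comparison with vehicle treatment.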

[5] = NCI Yeast Anticancer Drug Screen. Data for the bub3 strain (AID 167); settings: S. cerevisiae bub3 mutant strain, at 50.0 µM, active compounds read high
Method in brief: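 Growth of a checkpoint-deficient yeast mutant is measured after compound exposure. Values represent inhibition relative to vehicle.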

[6] = NCI Yeast Anticancer Drug Screen. Data for the mlh1 rad18 strain (AID 175); settings: S. cerevisiae mlh1 rad18 strain growth inhibition; at 50.0 µM; active compounds read high
Method in brief: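 Inhibition values reflect reduced growth of mutant yeast versus vehicle-treated controls following compound exposure; the mutations affect DNA damage repair.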

Measured: growth inhibition

CCOC(=O)/C=C(\C)c1ccc(Cl)cc1
inactive: [1] 4.4% | [2] -18.6% | [3] -1.6% | [4] 3.8% | [5] -10.1% | [6] 14.7%

c1ccc(CC2COC(c3cccs3)=N2)cc1 (stereo not drawn)
inactive: [1] 26.9% | [2] -13.2% | [3] 21.6% | [4] 18.1% | [5] 31.2% | [6] 9%

O=C(OCc1ccccc1CN1CCOCC1)c1cccc(Cl)c1
inactive: [1] 13.8% | [2] -1.55% | [3] 17.3% | [4] -0.05% | [5] -6.25% | [6] 7.35%

O=C(CC(C(=O)c1cccs1)c1cccs1)c1ccccc1Cl (stereo not drawn)
inactive: [1] -10% | [2] -27.6% | [3] -12.6% | [4] -11.3% | [5] -3.8% | [6] -8.15%

CCOC(=O)CCC1(CCC(=O)OCC)c2ccccc2-c2ccccc21
inactive: [1] 3.65% | [2] 9% | [3] -1.85% | [4] -7.15% | [5] -3.75% | [6] 13%

Cc1cc(S(=O)(=O)Nc2n[nH]c(Nc3ccc(Cl)cc3)n2)c(S)cc1Cl
inactive: [1] -8.1% | [2] -14.9% | [3] 6.7% | [4] 7.05% | [5] 0.35% | [6] 17.4%

O=C1OC(c2ccccc2)=CC1Cc1ccccc1 (stereo not drawn)
inactive: [1] 34.9% | [2] -2.35% | [3] 1.85% | [4] 3.4% | [5] -3% | [6] -8%

CNc1ccc(C(=O)O)cc1C
inactive: [1] 1.25% | [2] 12.6% | [3] 9.8% | [4] -15.8% | [5] -56.4% | [6] 0.4%

N#Cc1c(O)c(N=Nc2ccccc2F)c(=O)n2c1[nH]c1ccccc12
inactive: [1] -24.4% | [2] -15.7% | [3] -10.4% | [4] 4.1% | [5] -6.85% | [6] -47.8%

CN(CC(=O)c1ccc(Cl)cc1)Cc1cccc2ccccc12
inactive: [1] 18.2% | [2] -5.8% | [3] 51.4% | [4] 11.7% | [5] 22.9% | [6] 38.8%

Cc1c(Cl)c2ccccc2n1S(=O)(=O)c1ccccc1
inactive: [1] 38.1% | [2] -3.55% | [3] 31.2% | [4] 22.1% | [5] 10.5% | [6] 21.9%

O=C(Cn1cc[n+](CC(=O)c2ccccc2)c1)c1ccccc1
inactive: [1] -5.45% | [2] 4.7% | [3] -4% | [4] -36.6% | [5] 6.05% | [6] 63.4%

CN1CNc2nc(N)n(C)c(=O)c2C1
inactive: [1] 11.2% | [2] -4.7% | [3] 11.4% | [4] 11.8% | [5] -6.5% | [6] 8.2%

CC(C)N(C(=O)c1cccc2ccccc12)C(C)C
inactive: [1] 16.4% | [2] 6.95% | [3] 8.35% | [4] 4.55% | [5] 8% | [6] 32.2%

CCOC(=O)C(C)c1nc2cc(C(F)(F)F)ccc2[nH]c1=O (stereo not drawn)
inactive: [1] 3.55% | [2] 7.1% | [3] 8.1% | [4] 7.5% | [5] 19.7% | [6] -21.2%

OCC(CCl)(CCl)CCl
inactive: [1] 31% | [2] 18.1% | [3] 10.8% | [4] 7.45% | [5] 18.2% | [6] 41%

O=c1cc(-c2cccnc2)oc2ccc(Cl)cc12
inactive: [1] 59.8% | [2] -2.8% | [3] 7.7% | [4] -33.9% | [5] 11.2% | [6] 5.85%

COc1cc(/C=C(\C#N)C(N)=O)cc(Br)c1O
inactive: [1] -13.5% | [2] -24% | [3] 15.9% | [4] 8.65% | [5] 7.45% | [6] -7.35%

Cc1c(C)c(C)c(CNNC(=S)Nc2cccc(Cl)c2)c(C)c1C
inactive: [1] -6.35% | [2] 5.7% | [3] -1.35% | [4] -3.45% | [5] -3.5% | [6] 21.1%

COC(=O)CC[N+]1=CCC(c2ccccc2)(c2ccccc2)O1
inactive: [1] -9.55% | [2] -24.9% | [3] -20.8% | [4] 5.8% | [5] -15.9% | [6] -7.65%

C/C(=N/Nc1ccc([N+](=O)[O-])cc1[N+](=O)[O-])C(CC(C(=O)NCc1ccccc1)/C(C)=N\Nc1ccc([N+](=O)[O-])cc1[N+](=O)[O-])C(=O)NCc1ccccc1 (stereo not drawn)
inactive: [1] 5.25% | [2] -16.5% | [3] -0.1% | [4] -5.05% | [5] 21.1% | [6] 11.8%

Brc1ccc(-c2ccc(Br)cc2)cc1
inactive: [1] -4.45% | [2] -4.35% | [3] 6.25% | [4] -44% | [5] -19.1% | [6] -5.25%

CCNC(=O)c1ccc(Cl)cc1
inactive: [1] 19.9% | [2] -2.25% | [3] 8.55% | [4] 0.65% | [5] -6.15% | [6] 0.45%

O=C(O)C(Cc1ccccc1)c1ccc(Cl)cc1 (stereo not drawn)
inactive: [1] 38.1% | [2] 27.3% | [3] 43.1% | [4] 20.6% | [5] 41.8% | [6] 25.9%

O=C(Cc1c[nH]c2ccccc12)N/N=C/c1ccccc1[N+](=O)[O-]
inactive: [1] 18.9% | [2] -4.75% | [3] 10.1% | [4] 1.1% | [5] 14.7% | [6] 17.3%

CC(C)O[Si](OC(C)C)(OC(C)C)OC(C)C
inactive: [1] 13.2% | [2] -16.1% | [3] -8.7% | [4] -3.25% | [5] 9.9% | [6] 2.6%

CCOC(=O)C(O)(C#CC(C)C)C1CCCC1 (stereo not drawn)
inactive: [1] -15% | [2] 13% | [3] -4.65% | [4] 5% | [5] -6.4% | [6] -6.65%

O=c1oc2ccc(Cl)cc2n1CN1CCOCC1
inactive: [1] 1.9% | [2] -26.9% | [3] 1.95% | [4] 12.8% | [5] -34.2% | [6] 5.55%

O=C(O)C1=NN(c2ccc(S(=O)(=O)O)cc2)C(=O)C1N=Nc1ccc(S(=O)(=O)O)cc1 (stereo not drawn)
inactive: [1] 7.3% | [2] -0.6% | [3] 17.1% | [4] 16.9% | [5] -1% | [6] 13%

CCCCOCC(=O)NC1CCCCC1
inactive: [1] 29.9% | [2] -30.4% | [3] -39.4% | [4] -10.2% | [5] -24.1% | [6] 33.6%

CCN(CC)CC(=O)N1CCc2c([nH]c3ccccc23)C1c1cccnc1 (stereo not drawn)
inactive: [1] -40.1% | [2] -21.4% | [3] -11.6% | [4] -5.95% | [5] -35.5% | [6] -34.5%

Clc1ccccc1-n1cccc1/C=N\N=C/c1cccn1-c1ccccc1Cl
inactive: [1] 0.15% | [2] 1.7% | [3] -6.1% | [4] -53.7% | [5] -1.8% | [6] -8%

CCOCCC(=O)OCCC(C)OC (stereo not drawn)
inactive: [1] 4.95% | [2] 11% | [3] 11.2% | [4] -26.4% | [5] -58.1% | [6] -37.2%

CC(C)(C)C(=O)C(c1ccc(-c2cscn2)cc1)c1ccc(-c2cscn2)cc1
inactive: [1] -2% | [2] -2.8% | [3] -1.1% | [4] 1.3% | [5] -5.3% | [6] -22.2%

CCOC(=O)C1(C(=O)OCC)CC1c1ccccc1 (stereo not drawn)
inactive: [1] 4.6% | [2] -32.5% | [3] 5.5% | [4] -0.6% | [5] -11.7% | [6] -3.2%

CCOC(=O)/C(F)=C/c1cccc([N+](=O)[O-])c1
inactive: [1] 13.4% | [2] 8.8% | [3] -5.35% | [4] 10.1% | [5] 7.95% | [6] 19.8%

CCCCCCCC/C=C/CCCCCCCC(=O)O
inactive: [1] -25% | [2] -37.2% | [3] -20.6% | [4] -16.8% | [5] -16.2% | [6] -50.9%

CCCCCCCCCCC(CCCCCCCCCC)=NN=C(CCCCCCCCCC)CCCCCCCCCC
inactive: [1] -41.4% | [2] 9.45% | [3] 1.35% | [4] 25.9% | [5] 1.1% | [6] -9.3%
